Data: PubChem BioAssay (EPA / NIEHS)
Active and inactive are the calls of the source. Rule for the calls: active = hit-call score of the fitted dose curve at least 0.9, where 1 is the maximum; inactive = score below 0.9.

Key:
Settings in all cases: mRNA level, 48 h; actives raise or lower the signal
[1] = read-out: Fatty acid synthase (Homo sapiens) (UniProt P49327); assay: LTEA_HepaRG_FASN: Life Technologies and Expression Analysis (LTEA) Assay for Fatty Acid Synthase (FASN) using HepaRG (AID 2283448)
Outline: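 HepaRG, 48 h exposure, 8-pt half-log series top 100 uM, 0.5% DMSO vehicle, duplicates. Readout: FASN transcript by Fluidigm qRT-PCR; housekeeping-normalized; bidirectional curve fit vs DMSO baseline.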

[2] = read-out: Cyclin D2 (CCND2), CCND2 (gene 894); assay: LTEA_HepaRG_CCND2: Life Technologies and Expression Analysis (LTEA) Assay for Cyclin D2 (CCND2) using HepaRG (AID 2283449)
Outline: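 CCND2 transcript levels, quantified by qRT-PCR and normalised to three housekeeping genes, were fitted bidirectionally against 0.5% DMSO. HepaRG cultures were dosed 48 h in duplicate with an 8-point half-log series up to 100 uM.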

[3] = read-out: Cyclin Dependent Kinase Inhibitor 1A (CDKN1A), CDKN1A (gene 1026); assay: LTEA_HepaRG_CDKN1A: Life Technologies and Expression Analysis (LTEA) Assay for Cyclin Dependent Kinase Inhibitor 1A (CDKN1A) using HepaRG (AID 2283450)
Outline: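 Differentiated HepaRG cells in serum-free induction medium, exposed 48 h in duplicate to eight half-log concentrations up to 100 uM in 0.5% DMSO. mRNA measured by TaqMan qRT-PCR, normalized to ACTB, GAPDH, POLR2A; bidirectional fit versus DMSO.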

[4] = read-out: Cyclin D1 (CCND1), CCND1 (gene 595); assay: LTEA_HepaRG_CCND1: Life Technologies and Expression Analysis (LTEA) Assay for Cyclin D1 (CCND1) using HepaRG (AID 2283451);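 for AC50: TaqMan qRT-PCR transcript level normalised to ACTB GAPDH and POLR2A housekeeping genes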
Outline: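 Differentiated HepaRG cells exposed 48 h in serum-free induction medium to eight half-log concentrations from 100 uM top, 0.5% DMSO, duplicates. CCND1 mRNA measured by Fluidigm TaqMan qRT-PCR, normalised to ACTB, GAPDH, POLR2A; bidirectional fit.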

[5] = read-out: flavin-containing dimethylaniline monooxygenases 3 (FMO3), FMO3 (gene 2328); assay: LTEA_HepaRG_FMO3: Life Technologies and Expression Analysis (LTEA) Assay for flavin-containing dimethylaniline monooxygenases 3 (FMO3) using HepaRG (AID 2283453)
Outline: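 Eight-point concentration-response in serum-free HepaRG cultures (top 100 uM, 0.5% DMSO, 48 h). Read-out: FMO3 mRNA level normalized to three endogenous control genes, fitted bidirectionally versus vehicle.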

[6] = read-out: Cytochrome P450 (CYP1A1), CYP1A1 (gene 1543); assay: LTEA_HepaRG_CYP1A1: Life Technologies and Expression Analysis (LTEA) Assay for Cytochrome P450 (CYP1A1) using HepaRG (AID 2283454)
Outline: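 Differentiated human HepaRG cells, after 48 h plating, exposed in duplicate for 48 h in serum-free induction medium to 8 half-log concentrations up to 100 uM in 0.5% DMSO. CYP1A1 mRNA by qRT-PCR, normalized to ACTB/GAPDH/POLR2A; bidirectional fit versus DMSO.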

[7] = read-out: CFLAR gene, CFLAR (gene 8837); assay: LTEA_HepaRG_CFLAR: Life Technologies and Expression Analysis (LTEA) Assay for CFLAR gene using HepaRG (AID 2283455)
Outline: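 Transcript level by qRT-PCR (normalized to ACTB, GAPDH and POLR2A) after 48 h chemical exposure of HepaRG cells, top concentration 100 uM with half-log steps, 0.5% DMSO vehicle, duplicates; fitted bidirectionally against DMSO baseline.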

[8] = read-out: Forkhead box O1 (FOXO1), FOXO1 (gene 2308); assay: LTEA_HepaRG_FOXO1: Life Technologies and Expression Analysis (LTEA) Assay for Forkhead box O1 (FOXO1) using HepaRG (AID 2283456)
Outline: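 FOXO1 transcript quantified by qRT-PCR after 48 h chemical exposure (top 100 uM, half-log steps, 0.5% DMSO) of HepaRG cells, housekeeping-normalized (ACTB/GAPDH/POLR2A). Changes fitted in both directions relative to vehicle.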

[9] = read-out: growth arrest and DNA damage 45 (GADD45A), GADD45A (gene 1647); assay: LTEA_HepaRG_GADD45A: Life Technologies and Expression Analysis (LTEA) Assay for growth arrest and DNA damage 45 (GADD45A) using HepaRG (AID 2283458)
Outline: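 HepaRG, 48 h exposure, 8 conc. (top 100 uM, half-log steps), 0.5% DMSO vehicle, duplicates. Read-out: qRT-PCR mRNA level, housekeeping-normalized (ACTB/GAPDH/POLR2A). Curves fit bidirectionally vs DMSO baseline.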

[10] = read-out: Forkhead box O3 (FOXO3), FOXO3 (gene 2309); assay: LTEA_HepaRG_FOXO3: Life Technologies and Expression Analysis (LTEA) Assay for Forkhead box O3 (FOXO3) using HepaRG (AID 2283459)
Outline: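 FOXO3 transcript measured by qRT-PCR (normalized to ACTB, GAPDH, POLR2A) after 48 h exposure of HepaRG cells in serum-free induction medium. Duplicates, eight half-log concentrations up to 100 uM, 0.5% DMSO; gain or loss fitted against DMSO.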

[11] = read-out: ABC Transporter (ABCB1), ABCB1 (gene 5243); assay: LTEA_HepaRG_ABCB1: Life Technologies and Expression Analysis (LTEA) Assay for ABC Transporter (ABCB1) using HepaRG (AID 2283460)
Outline: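 ABCB1 transcript level measured by TaqMan qRT-PCR against three housekeeping genes after 48 h chemical exposure of differentiated HepaRG cells. Top concentration 100 uM, half-log steps, eight points, 0.5% DMSO vehicle; bidirectional fit relative to DMSO.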

[12] = read-out: growth arrest and DNA damage 45 (GADD45B), GADD45B (gene 4616); assay: LTEA_HepaRG_GADD45B: Life Technologies and Expression Analysis (LTEA) Assay for growth arrest and DNA damage 45 (GADD45B) using HepaRG (AID 2283461)
Outline: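 Differentiated human HepaRG cells in serum-free induction medium exposed 48 h in duplicate to eight concentrations, top 100 uM, half-log steps, 0.5% DMSO. GADD45B mRNA by TaqMan qRT-PCR, normalized to ACTB, GAPDH, POLR2A; bidirectional fit versus DMSO.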

[13] = read-out: ABC Transporter (ABCC3), ABCC3 (gene 8714); assay: LTEA_HepaRG_ABCC3: Life Technologies and Expression Analysis (LTEA) Assay for ABC Transporter (ABCC3) using HepaRG (AID 2283462)
Outline: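 Differentiated human HepaRG cells exposed 48 h in serum-free induction medium, 0.5% DMSO vehicle, 8-point half-log series to 100 uM in duplicate. ABCC3 mRNA by qRT-PCR, normalised to ACTB, GAPDH, POLR2A; bidirectional fit vs DMSO.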

[14] = read-out: ABC Transporter (ABCB11), ABCB11 (gene 8647); assay: LTEA_HepaRG_ABCB11: Life Technologies and Expression Analysis (LTEA) Assay for ABC Transporter (ABCB11) using HepaRG (AID 2283463)
Outline: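 ABCB11 transcript levels quantified by TaqMan qRT-PCR against three housekeeping genes after 48 h chemical exposure of HepaRG cultures. Concentrations up to 100 uM in half-log steps, 0.5% DMSO vehicle; both induction and suppression scored.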

[15] = read-out: ABC Transporter (ABCC2), ABCC2 (gene 1244); assay: LTEA_HepaRG_ABCC2: Life Technologies and Expression Analysis (LTEA) Assay for ABC Transporter (ABCC2) using HepaRG (AID 2283464)
Outline: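 Differentiated HepaRG cells in serum-free induction medium exposed 48 h to eight half-log concentrations up to 100 uM, 0.5% DMSO, in duplicate. ABCC2 mRNA measured by qRT-PCR (TaqMan, Fluidigm), normalized to ACTB, GAPDH and POLR2A. Fitted in both directions against DMSO.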

[16] = read-out: Broad substrate specificity ATP-binding cassette transporter ABCG2 (Homo sapiens) (UniProt Q9UNQ0); assay: LTEA_HepaRG_ABCG2: Life Technologies and Expression Analysis (LTEA) Assay for ABC Transporter (ABCG2) using HepaRG (AID 2283465)
Outline: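 ABCG2 transcript was quantified by TaqMan qRT-PCR against three housekeeping genes in HepaRG cells. Cells were treated in duplicate for 48 h across an 8-point half-log series up to 100 uM, with 0.5% DMSO vehicle. Gain or loss versus DMSO was fit.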

[17] = read-out: ATP-citrate lyase (ACLY), ACLY (gene 47); assay: LTEA_HepaRG_ACLY: Life Technologies and Expression Analysis (LTEA) Assay for ATP-citrate lyase (ACLY) using HepaRG (AID 2283466)
Outline: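 ACLY mRNA quantified by qRT-PCR on Fluidigm arrays against three housekeeping genes, after 48 h chemical treatment of HepaRG cells (top concentration 100 uM, half-log steps, 0.5% DMSO vehicle). Up- or down-regulation fitted relative to DMSO.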

[18] = read-out: Peroxisomal acyl-coenzyme A oxidase 1 (ACOX1) gene, ACOX1 (gene 51); assay: LTEA_HepaRG_ACOX1: Life Technologies and Expression Analysis (LTEA) Assay for Peroxisomal acyl-coenzyme A oxidase 1 (ACOX1) gene using HepaRG (AID 2283467)
Outline: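 ACOX1 transcript levels were quantified by TaqMan qRT-PCR against three housekeeping genes after 48 h chemical exposure of differentiated human HepaRG cells. Exposure used eight half-log steps topping at 100 uM, 0.5% DMSO vehicle, in duplicate. Bidirectional curve fits were made relative to DMSO.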

[19] = read-out: catalase (CAT), CAT (gene 847); assay: LTEA_HepaRG_CAT: Life Technologies and Expression Analysis (LTEA) Assay for catalase (CAT) using HepaRG (AID 2283452)
Outline: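 Expression of CAT was quantified by TaqMan qRT-PCR with ACTB/GAPDH/POLR2A normalization after 48 h chemical exposure of HepaRG. Eight-point half-log series, top 100 uM, in 0.5% DMSO; gain or loss fitted against vehicle.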

Measured: AC50

Fatty acid synthase (Homo sapiens), sequence (P49327 whole entry, looked up): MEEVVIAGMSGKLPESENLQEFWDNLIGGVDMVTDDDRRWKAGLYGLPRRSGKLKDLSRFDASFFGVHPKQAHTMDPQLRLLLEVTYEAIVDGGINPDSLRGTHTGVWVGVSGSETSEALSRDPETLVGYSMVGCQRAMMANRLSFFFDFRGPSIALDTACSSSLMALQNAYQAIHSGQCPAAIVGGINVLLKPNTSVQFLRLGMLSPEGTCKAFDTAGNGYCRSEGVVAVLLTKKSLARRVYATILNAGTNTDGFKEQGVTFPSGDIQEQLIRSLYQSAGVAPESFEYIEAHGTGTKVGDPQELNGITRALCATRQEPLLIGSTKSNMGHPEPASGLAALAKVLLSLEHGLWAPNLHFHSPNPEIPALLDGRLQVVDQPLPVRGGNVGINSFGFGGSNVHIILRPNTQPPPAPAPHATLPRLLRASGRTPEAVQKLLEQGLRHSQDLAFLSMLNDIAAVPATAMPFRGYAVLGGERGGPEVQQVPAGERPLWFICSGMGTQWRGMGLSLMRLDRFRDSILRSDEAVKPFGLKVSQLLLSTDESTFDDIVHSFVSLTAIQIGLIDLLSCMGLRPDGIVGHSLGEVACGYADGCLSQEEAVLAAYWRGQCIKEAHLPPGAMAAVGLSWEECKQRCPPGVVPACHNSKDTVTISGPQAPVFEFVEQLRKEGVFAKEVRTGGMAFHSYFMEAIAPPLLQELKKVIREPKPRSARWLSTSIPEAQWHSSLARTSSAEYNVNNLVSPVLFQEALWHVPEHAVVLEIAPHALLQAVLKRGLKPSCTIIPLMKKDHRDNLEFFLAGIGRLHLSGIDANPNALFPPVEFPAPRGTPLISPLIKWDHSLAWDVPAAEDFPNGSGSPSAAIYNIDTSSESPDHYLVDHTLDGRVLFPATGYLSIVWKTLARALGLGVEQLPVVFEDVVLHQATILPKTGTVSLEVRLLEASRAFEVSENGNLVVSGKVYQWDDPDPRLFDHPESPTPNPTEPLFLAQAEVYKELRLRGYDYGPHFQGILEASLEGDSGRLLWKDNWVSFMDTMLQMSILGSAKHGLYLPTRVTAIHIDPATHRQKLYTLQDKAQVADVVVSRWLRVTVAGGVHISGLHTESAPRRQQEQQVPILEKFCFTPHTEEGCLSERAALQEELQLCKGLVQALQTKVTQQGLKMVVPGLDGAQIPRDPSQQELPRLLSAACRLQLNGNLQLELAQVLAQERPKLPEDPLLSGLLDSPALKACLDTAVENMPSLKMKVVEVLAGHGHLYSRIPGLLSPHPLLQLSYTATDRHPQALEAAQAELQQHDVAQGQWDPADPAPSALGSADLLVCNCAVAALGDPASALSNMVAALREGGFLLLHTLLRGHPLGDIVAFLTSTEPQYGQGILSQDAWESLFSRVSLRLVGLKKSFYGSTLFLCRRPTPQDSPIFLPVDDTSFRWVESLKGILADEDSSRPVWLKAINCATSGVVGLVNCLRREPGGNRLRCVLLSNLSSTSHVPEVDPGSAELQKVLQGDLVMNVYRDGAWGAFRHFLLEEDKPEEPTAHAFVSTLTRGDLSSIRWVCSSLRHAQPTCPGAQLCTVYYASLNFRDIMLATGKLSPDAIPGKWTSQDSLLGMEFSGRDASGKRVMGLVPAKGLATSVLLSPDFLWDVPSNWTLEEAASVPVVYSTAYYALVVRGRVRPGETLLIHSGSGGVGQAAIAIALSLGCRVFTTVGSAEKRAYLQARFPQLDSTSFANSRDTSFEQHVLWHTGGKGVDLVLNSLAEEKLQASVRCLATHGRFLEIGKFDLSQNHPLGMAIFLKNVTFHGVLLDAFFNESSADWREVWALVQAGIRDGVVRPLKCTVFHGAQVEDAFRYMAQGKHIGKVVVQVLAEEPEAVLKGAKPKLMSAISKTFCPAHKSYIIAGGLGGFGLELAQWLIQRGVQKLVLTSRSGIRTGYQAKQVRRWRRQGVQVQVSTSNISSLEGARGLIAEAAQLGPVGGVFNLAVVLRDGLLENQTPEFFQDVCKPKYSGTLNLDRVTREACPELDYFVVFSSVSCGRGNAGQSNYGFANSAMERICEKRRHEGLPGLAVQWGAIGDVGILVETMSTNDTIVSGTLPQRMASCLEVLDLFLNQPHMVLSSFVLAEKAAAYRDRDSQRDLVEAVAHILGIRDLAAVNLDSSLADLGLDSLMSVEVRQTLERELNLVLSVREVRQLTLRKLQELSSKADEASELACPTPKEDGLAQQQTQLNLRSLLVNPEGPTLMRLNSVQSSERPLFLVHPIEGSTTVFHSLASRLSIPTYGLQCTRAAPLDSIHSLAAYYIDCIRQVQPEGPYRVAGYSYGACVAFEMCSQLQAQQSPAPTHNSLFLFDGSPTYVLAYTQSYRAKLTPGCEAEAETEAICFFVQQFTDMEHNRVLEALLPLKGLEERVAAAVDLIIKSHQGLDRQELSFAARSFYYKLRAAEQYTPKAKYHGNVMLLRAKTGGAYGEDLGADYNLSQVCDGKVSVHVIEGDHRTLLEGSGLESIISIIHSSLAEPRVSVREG
Broad substrate specificity ATP-binding cassette transporter ABCG2 (Homo sapiens), sequence (Q9UNQ0 whole entry, looked up): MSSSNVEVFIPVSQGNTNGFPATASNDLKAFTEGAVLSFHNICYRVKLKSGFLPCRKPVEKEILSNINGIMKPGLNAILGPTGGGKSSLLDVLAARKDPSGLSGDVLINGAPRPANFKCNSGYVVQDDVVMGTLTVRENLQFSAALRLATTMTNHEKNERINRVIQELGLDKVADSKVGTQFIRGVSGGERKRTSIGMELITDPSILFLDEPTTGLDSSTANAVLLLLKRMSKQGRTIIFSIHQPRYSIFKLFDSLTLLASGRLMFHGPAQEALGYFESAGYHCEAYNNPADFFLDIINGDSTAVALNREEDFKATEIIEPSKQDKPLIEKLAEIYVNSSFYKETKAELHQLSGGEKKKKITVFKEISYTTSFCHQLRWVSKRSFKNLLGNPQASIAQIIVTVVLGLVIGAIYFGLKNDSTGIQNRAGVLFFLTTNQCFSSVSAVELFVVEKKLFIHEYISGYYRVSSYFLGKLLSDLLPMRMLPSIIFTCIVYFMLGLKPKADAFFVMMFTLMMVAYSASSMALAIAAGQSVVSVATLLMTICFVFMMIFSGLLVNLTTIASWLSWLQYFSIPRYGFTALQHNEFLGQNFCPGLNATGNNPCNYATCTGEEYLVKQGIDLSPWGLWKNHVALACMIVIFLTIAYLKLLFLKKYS

COc1cc(-c2nc(NC(=O)c3cc4cc(C)cc(C)c4n3CC(=O)O)sc2CCC2CCCCC2)c(OC)cc1Cl
active: [4] 18.4 µM | [5] 8.16 µM | [7] 19.8 µM | [8] 42.2 µM | [9] 15.2 µM | [10] 20.6 µM | [11] 11.4 µM | [12] 2.18 µM | [14] 7.37 µM | [15] 7.35 µM | [16] 24.5 µM | [17] 12 µM | [18] 8.11 µM
inactive: [1] | [2] | [3] | [6] | [13]

CCCc1cc(=O)[nH]c(=S)[nH]1
active: [6] 50 µM
not listed: [7]
inactive: all other assays above

O=[N+]([O-])C(CO)(CO)CO
active: [6] 25.3 µM
not listed: [7] | [10] | [17]
inactive: all other assays above

Cc1cccc(C)c1O
active: [6] 50 µM
not listed: [7]
inactive: all other assays above
